The source of these data is PubChem BioAssay AID686996 (Broad Institute, 2013).

In all, about 350,000 compounds went through this assay and about 1,900 (0.54%) were called active. This excerpt belongs to a sample that is enriched for actives. A number with no mark means an inactive call.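 Rule for the calls: active = mean inhibition across replicates at least about 35%, with every replicate also reaching that limit (limit read from the data); inconclusive = only one of the two criteria met; inactive = neither criterion met.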

Caspase-6 (Homo sapiens), sequence (P55212 24-179 limits assumed): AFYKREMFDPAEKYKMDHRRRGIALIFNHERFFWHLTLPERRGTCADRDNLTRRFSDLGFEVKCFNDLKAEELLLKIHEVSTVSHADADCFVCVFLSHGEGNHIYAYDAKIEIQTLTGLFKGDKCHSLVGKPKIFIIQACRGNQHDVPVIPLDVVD
Caspase-6 (Homo sapiens), sequence (P55212 194-293 limits assumed): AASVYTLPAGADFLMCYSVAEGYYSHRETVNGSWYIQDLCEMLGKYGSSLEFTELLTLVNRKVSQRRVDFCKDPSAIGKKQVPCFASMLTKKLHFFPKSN

This assay has as its target Caspase-6 (Homo sapiens) (UniProt P55212). Kind of assay: inhibition of CASP6 peptide cleavage – biochemical, VEID-R110 fluorescence, single point, set 2, primary screen (AID 686996).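 Note: 0% = median of neutral control wells and 100% = no fluorescence left.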 The conditions noted are these: purified caspase-6, Z-VEID-R110 cleavage fluorescence; at 12.5 µM; hits give high values.
As to `CC(C(=O)NC1CCS(=O)(=O)C1)N1C(=O)/C(=C/c2ccc(Cl)cc2)SC1=S` (stereo not given), the inhibition – broadly, the drop in the measured response relative to a control, in per cent – was 4.77%.

In the case of `O=C(O)CCC(=O)NCc1ccc2[nH]c3c(c2c1)CCCC3`, the inhibition was 41.9% (active). For `COc1ccc2c3c([nH]c2c1)[C@@H](CO)N(Cc1ccncc1)CC31CN(C(=O)CN(C)C)C1`, the inhibition was -1.6%.

For `CCC(=O)N(C)C[C@@H]1Oc2cc(C#CCN(C)C)ccc2S(=O)(=O)N([C@H](C)CO)C[C@H]1C`, the inhibition was -0.78%. For `O=C(O)c1cc(S(=O)(=O)Nc2ccc3cn[nH]c3c2)ccc1Br` the value was 43.4% (active); for `Cc1noc(C)c1NC(=O)N(C)C[C@H]1Oc2ccc(N(C)C)cc2CC(=O)N([C@H](C)CO)C[C@H]1C`, -3.82%; for `CC(C)n1ncc2c(C(=O)NCc3ccccc3CN(C)C)cc(C3CC3)nc21`, -1.64%. With `COc1ccc(NC(=O)N[C@H]2CC[C@@H](CCNS(=O)(=O)c3cccc(Cl)c3)O[C@H]2CO)cc1`, the inhibition is -1.94%. With `CCC(=O)N1C[C@@H](C)[C@H](OC)CN(C)C(=O)c2cc(NC(=O)NC3CCCC3)ccc2OC[C@H]1C`, the inhibition was 0.917%.

As to `CCOc1cc(C(=O)O)ccc1OCCOc1ccccc1`, the inhibition is 35.6% (active). For `O=C(NC1=CC(=O)c2ccccc2C1=O)c1ccccc1`, the inhibition is 1.17%.

For `COCC#Cc1cnc2c(c1)C(=O)N([C@H](C)CO)C[C@H](C)[C@H](CN(C)C(=O)Nc1ccccc1OC)O2`, the inhibition is 0.658%. For `O=c1ccc2c(-c3ccccc3S(=O)(=O)O)c3ccc(O)c(O)c3oc-2c1O` the value was 87.7% (active); for `CN(C)C(=O)c1ccc(-c2ccccc2[C@H]2[C@@H](CO)N(C(=O)C3CCCCC3)[C@H]2C#N)cc1`, -0.604%; for `COc1ccc(S(=O)(=O)Nc2ccc3c(c2)CC(=O)N([C@@H](C)CO)C[C@@H](C)[C@@H](CN(C)Cc2ccc(C(=O)Nc4ccccc4N)cc2)O3)cc1`, -1.35%. On to `CCOc1ccc(C(=O)NCC(=O)N2CCCCCCC2)cc1OCC`, for which the inhibition was -0.226%. As to `Cc1cc(/C=N/Nc2ccc([N+](=O)[O-])cn2)c(C)n1-c1cccc(C(=O)O)c1`, the inhibition was 40.7% (active). For `N#C[C@H]1[C@@H](c2ccc(C3=CCCCC3)cc2)[C@@H](CO)N1C(=O)Cc1ccncc1`, the inhibition was 0.643%. For the molecule `COc1ccccc1CN1CC[C@@H]2[C@@H](CO)Nc3ccc(C#Cc4ccccc4)cc3[C@@H]21`, the inhibition was 0.663%. Consider `O=C(Nc1ccncc1)c1ccc([N+](=O)[O-])cc1Cl`, for which the inhibition was -0.931%. Regarding `Cc1ccc(S(=O)(=O)N(C)C[C@@H]2Oc3c(NS(C)(=O)=O)cccc3C(=O)N([C@@H](C)CO)C[C@H]2C)cc1`, the inhibition was 0.89%. As to `CCOc1ccc(OCC)c(NC(=O)CCS(=O)(=O)c2ccc(C)cc2)c1`, the inhibition is 0.288%. For `O=C(CN1CCN(S(=O)(=O)c2cc(Cl)ccc2Cl)CC1)c1ccc(O)c(O)c1` the value was 35.7% (active); for `CC(C)CN1C(=O)CN(S(C)(=O)=O)CC1(C)C(=O)NCc1ccccc1` (stereo not given), -0.689%.

`Clc1ccccc1Nc1nc(NCc2cccs2)nc2ccsc12`: the inhibition is -2.77%.

With `COc1ccc(NC(=O)O[C@H]2[C@H](OC(=O)Nc3ccc4c(c3)OCO4)[C@@H](OC(=O)Nc3ccc4c(c3)OCO4)[C@@H](OC)O[C@@H]2CO)cc1`, the inhibition was -3.42%. Take `O=C(Nc1ccc2c(c1)OCCO2)C1CCCC1`: the inhibition is 35.2% (active).

`O=c1nc(N/N=C/c2ccco2)cn[nH]1`: the inhibition was 55.7% (active).

Regarding `O=C(C[C@H]1CC[C@@H](NC(=O)Nc2ccc(F)cc2)[C@@H](CO)O1)NCCN1CCCC1`, the inhibition is -1.07%. On to `C[C@H](CO)N1C[C@H](C)[C@H](CN(C)Cc2ccc(C(=O)O)cc2)Oc2ncc(-c3ccccc3)cc2C1=O`, for which the inhibition is -1.47%. As to `Cc1ccc(S(=O)(=O)Nc2ccc3c(c2)C(=O)N(C)[C@H]2CC[C@H](CC(=O)O)O[C@H]2CO3)cc1`, the inhibition was 0.009%.

For the molecule `CS(=O)(=O)c1ccc2c(c1)SC1=NC(=O)/C(=C/c3ccco3)C(=N)N12`, the inhibition was 56.4% (active). Regarding `C[C@H](CO)N1C[C@H](C)[C@H](CN(C)Cc2cncnc2)Oc2cc(-c3ccccc3F)ccc2S1(=O)=O`, the inhibition is -1.88%. The same measure for `CC1CN(C(=O)c2ccccc2NS(=O)(=O)c2cccc([N+](=O)[O-])c2)CC(C)O1` (stereo not given): 0.082%; for `O=C(Nc1cccc(F)c1)c1cc(-c2ccco2)nc2ccccc12`: -7.91%. On to `CC(C)c1ccc(C=NNc2ccc([N+](=O)[O-])cn2)cc1`, for which the inhibition is -4.08%.

As for `O=C(O)Cn1cnc2c(NCc3ccccc3)ncnc21`, the inhibition is -2.69%.

Consider `O=C(CSc1nc(O)c(Cc2ccccc2)c(=O)[nH]1)Nc1nc2c(s1)CCCC2`, for which the inhibition is 9.11%. As for `COc1ccc(-c2cc3ncccc3cn2)cc1`, the inhibition was 1.91%. Consider `COc1ccc(CN(C)C[C@H]2OCCCC[C@@H](C)Oc3ccc(NS(C)(=O)=O)cc3C(=O)N([C@@H](C)CO)C[C@H]2C)cc1`, for which the inhibition is -2.66%. Consider `CCNc1ccc(C(=O)OCC(=O)N2c3ccccc3NC(=O)C2(C)C)cc1[N+](=O)[O-]`, for which the inhibition is -5.89%.

With `COc1ccc(S(=O)(=O)Nc2cccc3c2O[C@H](CN(C)Cc2ccc4c(c2)OCO4)[C@H](C)CN([C@@H](C)CO)C3=O)cc1`, the inhibition is 0.634%. With `O=C(NC(=O)N1CCOCC1)c1ccccc1`, the inhibition is -0.559%.

Consider `COc1ccc(OC)c(/C=C/C(=O)c2ccc3c(c2)OCO3)c1`, for which the inhibition is 2%. `O=C(Nc1ccc2cn[nH]c2c1)c1ccc(S(=O)(=O)N2CCOCC2)cc1`: the inhibition was 0.612%. For `Cc1nc2ccccc2c(=O)n1-c1ccc(NS(=O)(=O)c2ccc(F)cc2F)cc1`, the inhibition is 49.9% (active). Turning to `C/C=C/c1ccc([C@@H]2[C@H](CO)N(S(=O)(=O)Cc3ccccc3)C23CN(C(=O)C2CCOCC2)C3)cc1`, the inhibition is 0.958%. `CN(C)C(=O)c1ccc(-c2ccccc2[C@@H]2[C@@H](C#N)N(C(=O)C3CCCC3)[C@H]2CO)cc1`: the inhibition is 2.13%. For `C=C1c2c(Cl)ccc(O)c2C(O)=C2C(=O)[C@]3(O)C(O)=C(C(N)=O)C(=O)[C@@H](N(C)C)[C@@H]3[C@@H](O)C12` (stereo not given in full) the value was 73.9% (active); for `COc1ccccc1C#Cc1ccc([C@@H]2[C@@H](CO)N3CCCCN(S(C)(=O)=O)C[C@@H]23)cc1`, -2.85%.

Regarding `O=C1C=CCCN1C(=O)/C=C/c1ccc(F)cc1`, the inhibition is 6.28%. Consider `CCOC(=O)c1ccc(NC(=O)Cc2cccs2)cc1`, for which the inhibition was 0.303%. In the case of `COCCNC(=O)CSc1nc(N)c(NC(=O)c2ccco2)c(=O)[nH]1`, the inhibition was 2.38%. With `COc1ccc(C(=O)/C=C/c2ccc(-c3ccccc3)cc2)cc1CSCC(=O)O`, the inhibition was 63.7% (active). Regarding `O=C(C[C@H]1CC[C@H]2[C@@H](COC[C@@H](O)CN2CC2CCOCC2)O1)NCc1ccc(Cl)cc1`, the inhibition is -3.23%. As for `C[C@H](CO)N1C[C@H](C)[C@H](CN(C)C(=O)Nc2cccc(Cl)c2Cl)OCc2ccccc2-c2ccccc2C1=O`, the inhibition was 0.728%. For `C[C@@H]1CN([C@H](C)CO)C(=O)c2cc(NC(=O)Cc3ccccc3)ccc2O[C@@H](C)CCCCO[C@H]1CN(C)C(=O)Cc1ccccc1` the value was 1%; for `Oc1c(Cl)cc(Cl)c(Cl)c1Cc1c(O)c(Cl)cc(Cl)c1Cl`, 45.1% (active).

Consider `Cc1ccccc1NC(=O)CSC(=O)c1ccccc1`, for which the inhibition was 1.82%. On to `C[C@H](CO)N1C[C@H](C)[C@H](CN(C)C(=O)NC2CCCCC2)Oc2ccc(NC(=O)CCCN(C)C)cc2CC1=O`, for which the inhibition was 1.62%. `CNC[C@@H]1OCCCC[C@@H](C)Oc2ccc(NS(C)(=O)=O)cc2C(=O)N([C@H](C)CO)C[C@@H]1C`: the inhibition is -3.75%. For `COc1ccc(C=Nc2cccc3ncccc23)cc1` the value was 44.7% (active). As for `O=C(C[C@@H]1CC[C@H]2[C@@H](COC[C@H](O)CN2C(=O)Nc2ccccc2)O1)NCCc1ccncc1`, the inhibition was 2.19%. As to `CC(C)c1nc(SCC(=O)Nc2cccc(C(=O)O)c2)c2c3c(sc2n1)CCCC3`, the inhibition was 9.4%. For `Cc1cc(C=O)c(C)n1-c1ccc(NC2CCCCC2)c([N+](=O)[O-])c1` the value was -0.869%. On to `COc1ccc(S(=O)(=O)Nc2cccc3c2O[C@@H](CN(C)C(=O)Nc2ccccc2)[C@@H](C)CN([C@@H](C)CO)C3=O)cc1`, for which the inhibition is -2.16%. As for `C[C@H]1CN([C@@H](C)CO)C(=O)Cc2cc(NC(=O)CCCCCC(=O)Nc3ccccc3N)ccc2O[C@H]1CN(C)C(=O)Nc1ccc(F)cc1`, the inhibition was 0.452%. With `C[C@@H]1CN([C@H](C)CO)C(=O)Cc2cc(NC(=O)NC3CCCCC3)ccc2O[C@H]1CN(C)S(=O)(=O)c1ccc(Cl)cc1`, the inhibition is 0.436%. For `CCS(=O)(=O)N1CC2(CN(Cc3cc(F)ccc3F)[C@@H](CO)c3c2c2ccc(OC)cc2n3C)C1` the value was -1.32%; for `CCC(C)CN1C(=O)CN(S(C)(=O)=O)CC1(C)C(=O)Nc1ccc2c(c1)OCCO2` (stereo not given), 39.7% (active); for `O=C1C(Cl)=C(Oc2ccccc2)C(=O)c2ccccc21`, 4.78%.

On to `COc1ccc(S(=O)(=O)/N=C2\C=C(NS(=O)(=O)c3ccccc3)C(=O)c3ccccc32)cc1`, for which the inhibition was 55.8% (active). As for `C[C@H](CO)N1C[C@H](C)[C@H](CN(C)Cc2ccc(C(F)(F)F)cc2)Oc2ccc(NC(=O)CCCCCC(=O)Nc3ccccc3N)cc2CC1=O`, the inhibition is 1.34%. On to `C[C@@H]1CN([C@@H](C)CO)C(=O)c2cc(NC(=O)Nc3ccc4c(c3)OCO4)ccc2O[C@@H](C)CCCCO[C@@H]1CN(C)S(=O)(=O)c1cccs1`, for which the inhibition is -0.287%. On to `C[C@H](CO)N1C[C@H](C)[C@@H](CN(C)Cc2cccc(F)c2)Oc2cc(C#CC3CC3)ccc2S1(=O)=O`, for which the inhibition was 0.411%.
